Measured values reported in the supplement of paper PMC7595190.
Unmarked numbers belong to inactive results.

System: MV4-11
Test: CellTox Green cytotoxicity fluorescence relative to DMSO vehicle (fold of vehicle RFU); higher = more cell death (loss of membrane integrity), active = 2 or more
Method: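 Paediatric AML cell lines (MV4-11, CMK, Kasumi-1; 4x10^4 cells/well, 96-well) treated with single compounds from the Selleckchem apoptosis library at 0.01, 0.1 and 1 µM. Cytotoxicity was read with CellTox Green (RFU, Ex 485/Em 520) at 24, 48 and 72 h and normalised to the 0.1% DMSO vehicle. Normalised RFU >= 2 was taken as a successful, cell-killing treatment.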

Compound: Nc1cccc2c1CN(C1CCC(=O)NC1=O)C2=O (stereo unspecified) [Lenalidomide]
- CellTox Green cytotoxicity fluorescence (0.01 µM, 24 h): 0.939
- CellTox Green cytotoxicity fluorescence (0.01 µM, 48 h): 0.942
- CellTox Green cytotoxicity fluorescence (0.01 µM, 72 h): 0.935
- CellTox Green cytotoxicity fluorescence (0.1 µM, 24 h): 0.943
- CellTox Green cytotoxicity fluorescence (0.1 µM, 48 h): 0.929
- CellTox Green cytotoxicity fluorescence (0.1 µM, 72 h): 0.915
- CellTox Green cytotoxicity fluorescence (1 µM, 24 h): 0.952
- CellTox Green cytotoxicity fluorescence (1 µM, 48 h): 0.958
- CellTox Green cytotoxicity fluorescence (1 µM, 72 h): 0.944

Compound: COc1cc(C(=O)N2CCC(N3CCN(C)CC3)CC2)ccc1Nc1ncc2c(n1)N(C)c1ccccc1C(=O)N2C
- CellTox Green cytotoxicity fluorescence (0.01 µM, 24 h): 1.02
- CellTox Green cytotoxicity fluorescence (0.01 µM, 48 h): 1.01
- CellTox Green cytotoxicity fluorescence (0.01 µM, 72 h): 1.02
- CellTox Green cytotoxicity fluorescence (0.1 µM, 24 h): 1.02
- CellTox Green cytotoxicity fluorescence (0.1 µM, 48 h): 1.03
- CellTox Green cytotoxicity fluorescence (0.1 µM, 72 h): 1.08
- CellTox Green cytotoxicity fluorescence (1 µM, 24 h): 1.02
- CellTox Green cytotoxicity fluorescence (1 µM, 48 h): 1.29
- CellTox Green cytotoxicity fluorescence (1 µM, 72 h): 1.62

Compound: Nc1ccccc1NC(=O)c1cnccn1
- CellTox Green cytotoxicity fluorescence (0.01 µM, 24 h): 0.953
- CellTox Green cytotoxicity fluorescence (0.01 µM, 48 h): 0.952
- CellTox Green cytotoxicity fluorescence (0.01 µM, 72 h): 0.937
- CellTox Green cytotoxicity fluorescence (0.1 µM, 24 h): 0.964
- CellTox Green cytotoxicity fluorescence (0.1 µM, 48 h): 0.984
- CellTox Green cytotoxicity fluorescence (0.1 µM, 72 h): 0.99
- CellTox Green cytotoxicity fluorescence (1 µM, 24 h): 0.954
- CellTox Green cytotoxicity fluorescence (1 µM, 48 h): 0.989
- CellTox Green cytotoxicity fluorescence (1 µM, 72 h): 1.01

Compound: CC(C)(C)C[C@@H]1N[C@@H](C(=O)N[C@H]2CC[C@H](O)CC2)[C@H](c2cccc(Cl)c2F)[C@]12C(=O)Nc1cc(Cl)ccc12
- CellTox Green cytotoxicity fluorescence (0.01 µM, 24 h): 1.04
- CellTox Green cytotoxicity fluorescence (0.01 µM, 48 h): 1.03
- CellTox Green cytotoxicity fluorescence (0.01 µM, 72 h): 1.05
- CellTox Green cytotoxicity fluorescence (0.1 µM, 24 h): 0.993
- CellTox Green cytotoxicity fluorescence (0.1 µM, 48 h): 1.11
- CellTox Green cytotoxicity fluorescence (0.1 µM, 72 h): 1.22
- CellTox Green cytotoxicity fluorescence (1 µM, 24 h): 1.26
- CellTox Green cytotoxicity fluorescence (1 µM, 48 h): 2.25 (active)
- CellTox Green cytotoxicity fluorescence (1 µM, 72 h): 2.49 (active)
